Assays:
Test in all cases: DAPPL (digital affinity profiling via proximity ligation, sequencing); 10 mM Tris-HCl pH 7.5, 50 mM NaCl, 1 mM DTT, 4% glycerol, room temperature, 30 min; GST-TFs on glutathione beads, 16-mer random dsDNA library, 0.1% formaldehyde crosslink after washing; high values mean tight binding
[1] = biological target: T1, FLI1 (Homo sapiens, UniProt Q01543 1-452); settings: protein: recombinant; tags: N-terminal GST; dsDNA, one strand shown
T1 sequence: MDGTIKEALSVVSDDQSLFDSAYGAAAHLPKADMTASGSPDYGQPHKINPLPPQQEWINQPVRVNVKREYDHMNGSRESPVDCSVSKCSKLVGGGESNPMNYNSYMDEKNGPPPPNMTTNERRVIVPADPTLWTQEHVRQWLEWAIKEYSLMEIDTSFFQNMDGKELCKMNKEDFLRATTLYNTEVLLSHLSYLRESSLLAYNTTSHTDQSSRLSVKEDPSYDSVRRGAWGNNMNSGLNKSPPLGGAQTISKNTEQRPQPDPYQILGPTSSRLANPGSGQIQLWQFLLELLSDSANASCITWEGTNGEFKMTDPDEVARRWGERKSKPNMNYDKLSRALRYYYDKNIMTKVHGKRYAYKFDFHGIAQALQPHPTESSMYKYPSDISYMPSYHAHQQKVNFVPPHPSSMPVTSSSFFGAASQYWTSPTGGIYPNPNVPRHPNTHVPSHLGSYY
Summary of the method: (§1)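 GST fusions of human transcription factors were expressed in yeast and captured with glutathione beads. Once given DNA barcodes and pooled alongside a tag-only sample, they were incubated for 30 min at room temperature with 200 nmole of a random double-stranded 16-mer DNA library in Tris/NaCl/DTT/glycerol buffer, then washed, crosslinked (0.1% formaldehyde), proximity-ligated, PCR-amplified and sequenced on an Illumina NextSeq500. The binding signal of each hexamer is its read frequency for a factor divided by its frequency for the tag-only sample.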

[2] = biological target: T2, ELK1 (Homo sapiens, UniProt P19419 1-428); settings: protein: recombinant; tags: N-terminal GST; dsDNA, one strand shown
T2 sequence: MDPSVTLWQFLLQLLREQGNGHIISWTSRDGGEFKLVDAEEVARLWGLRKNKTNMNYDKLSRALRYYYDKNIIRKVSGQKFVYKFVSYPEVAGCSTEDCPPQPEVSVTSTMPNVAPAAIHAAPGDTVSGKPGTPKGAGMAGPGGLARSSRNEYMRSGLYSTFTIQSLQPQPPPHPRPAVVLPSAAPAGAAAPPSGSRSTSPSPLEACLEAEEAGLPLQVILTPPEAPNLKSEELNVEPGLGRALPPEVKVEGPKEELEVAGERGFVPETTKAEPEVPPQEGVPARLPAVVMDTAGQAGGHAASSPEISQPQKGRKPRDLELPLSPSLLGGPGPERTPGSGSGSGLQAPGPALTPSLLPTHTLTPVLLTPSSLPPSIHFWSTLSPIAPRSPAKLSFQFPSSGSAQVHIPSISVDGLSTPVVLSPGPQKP
Summary of the method: as §1

[3] = biological target: T3, GABPA (Homo sapiens, UniProt Q06546 1-454); settings: protein: recombinant; tags: N-terminal GST; dsDNA, one strand shown
T3 sequence: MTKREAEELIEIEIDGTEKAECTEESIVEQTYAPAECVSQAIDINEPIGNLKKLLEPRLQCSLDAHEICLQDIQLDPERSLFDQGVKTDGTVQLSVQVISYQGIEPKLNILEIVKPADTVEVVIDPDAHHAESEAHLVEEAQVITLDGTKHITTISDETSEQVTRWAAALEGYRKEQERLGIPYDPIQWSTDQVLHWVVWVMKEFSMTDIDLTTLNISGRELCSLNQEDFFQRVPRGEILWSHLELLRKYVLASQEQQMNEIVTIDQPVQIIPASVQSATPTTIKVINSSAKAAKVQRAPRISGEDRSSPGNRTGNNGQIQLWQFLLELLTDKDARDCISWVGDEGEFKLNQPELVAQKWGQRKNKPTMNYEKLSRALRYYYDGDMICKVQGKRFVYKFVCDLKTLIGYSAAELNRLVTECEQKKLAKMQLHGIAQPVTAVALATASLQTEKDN
Summary of the method: as §1

[4] = biological target: T4, ERG (Homo sapiens, UniProt P11308 1-479); settings: protein: recombinant; tags: N-terminal GST; dsDNA, one strand shown
T4 sequence: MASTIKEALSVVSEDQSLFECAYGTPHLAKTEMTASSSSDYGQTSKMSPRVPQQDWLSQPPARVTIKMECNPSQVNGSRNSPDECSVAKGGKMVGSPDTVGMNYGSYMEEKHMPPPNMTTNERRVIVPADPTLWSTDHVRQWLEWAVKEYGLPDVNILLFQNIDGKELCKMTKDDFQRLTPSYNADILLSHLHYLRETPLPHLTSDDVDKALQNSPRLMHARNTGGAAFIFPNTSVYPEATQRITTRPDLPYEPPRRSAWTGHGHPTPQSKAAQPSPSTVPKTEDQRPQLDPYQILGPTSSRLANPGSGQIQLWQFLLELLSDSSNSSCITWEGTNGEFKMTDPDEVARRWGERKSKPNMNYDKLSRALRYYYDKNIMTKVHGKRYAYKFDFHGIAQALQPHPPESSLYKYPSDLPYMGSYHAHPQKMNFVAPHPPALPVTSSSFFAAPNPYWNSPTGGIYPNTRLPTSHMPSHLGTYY
Summary of the method: as §1

[5] = biological target: ELF1 (Homo sapiens, UniProt P32519 1-619); settings: protein: recombinant; tags: N-terminal GST; dsDNA, one strand shown
ELF1, sequence (P32519 whole entry): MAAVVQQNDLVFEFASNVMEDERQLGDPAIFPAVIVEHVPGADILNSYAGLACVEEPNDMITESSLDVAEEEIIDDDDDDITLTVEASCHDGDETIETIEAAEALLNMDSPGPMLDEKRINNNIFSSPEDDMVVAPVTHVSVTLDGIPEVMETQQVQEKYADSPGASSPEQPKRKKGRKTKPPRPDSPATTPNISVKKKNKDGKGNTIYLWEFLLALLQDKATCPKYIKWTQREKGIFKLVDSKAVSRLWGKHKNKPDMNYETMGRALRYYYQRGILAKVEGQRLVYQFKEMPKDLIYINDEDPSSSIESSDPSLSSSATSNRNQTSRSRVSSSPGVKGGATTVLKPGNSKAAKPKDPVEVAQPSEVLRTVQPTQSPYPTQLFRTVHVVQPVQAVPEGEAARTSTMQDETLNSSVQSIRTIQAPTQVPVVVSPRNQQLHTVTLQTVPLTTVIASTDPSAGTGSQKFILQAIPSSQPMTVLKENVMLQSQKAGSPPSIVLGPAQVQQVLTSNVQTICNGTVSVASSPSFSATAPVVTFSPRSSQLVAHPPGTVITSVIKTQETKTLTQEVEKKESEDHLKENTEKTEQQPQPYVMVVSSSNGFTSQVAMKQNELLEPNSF
Summary of the method: as §1

[6] = biological target: T5, EHF (Homo sapiens, UniProt Q9NZC4 1-300); settings: protein: recombinant; tags: N-terminal GST; dsDNA, one strand shown
T5 sequence: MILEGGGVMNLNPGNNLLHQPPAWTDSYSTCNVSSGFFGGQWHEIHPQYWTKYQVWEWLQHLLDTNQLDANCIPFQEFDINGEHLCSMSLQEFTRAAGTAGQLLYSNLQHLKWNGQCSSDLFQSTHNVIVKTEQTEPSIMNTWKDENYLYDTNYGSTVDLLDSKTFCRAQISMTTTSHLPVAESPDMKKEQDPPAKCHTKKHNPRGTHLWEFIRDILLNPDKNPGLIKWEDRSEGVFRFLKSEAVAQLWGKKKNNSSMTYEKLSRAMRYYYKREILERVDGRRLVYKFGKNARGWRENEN
Summary of the method: as §1

[7] = biological target: SPI1 (Homo sapiens, UniProt P17947 1-270); settings: protein: recombinant; tags: N-terminal GST; dsDNA, one strand shown
Summary of the method: as §1

[8] = biological target: SPIB (Homo sapiens, UniProt Q01892 1-262); settings: protein: recombinant; tags: N-terminal GST; dsDNA, one strand shown
SPIB, sequence (Q01892 whole entry): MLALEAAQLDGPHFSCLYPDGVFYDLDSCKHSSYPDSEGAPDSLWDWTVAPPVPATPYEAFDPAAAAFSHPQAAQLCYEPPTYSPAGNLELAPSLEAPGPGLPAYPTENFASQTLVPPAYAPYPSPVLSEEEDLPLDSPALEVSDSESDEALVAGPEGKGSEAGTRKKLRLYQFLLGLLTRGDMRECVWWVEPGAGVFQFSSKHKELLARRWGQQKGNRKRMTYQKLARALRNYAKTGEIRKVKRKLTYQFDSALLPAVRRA
Summary of the method: as §1

[9] = biological target: T6, ELK3 (Homo sapiens, UniProt P41970 1-407); settings: protein: recombinant; tags: N-terminal GST; dsDNA, one strand shown
T6 sequence: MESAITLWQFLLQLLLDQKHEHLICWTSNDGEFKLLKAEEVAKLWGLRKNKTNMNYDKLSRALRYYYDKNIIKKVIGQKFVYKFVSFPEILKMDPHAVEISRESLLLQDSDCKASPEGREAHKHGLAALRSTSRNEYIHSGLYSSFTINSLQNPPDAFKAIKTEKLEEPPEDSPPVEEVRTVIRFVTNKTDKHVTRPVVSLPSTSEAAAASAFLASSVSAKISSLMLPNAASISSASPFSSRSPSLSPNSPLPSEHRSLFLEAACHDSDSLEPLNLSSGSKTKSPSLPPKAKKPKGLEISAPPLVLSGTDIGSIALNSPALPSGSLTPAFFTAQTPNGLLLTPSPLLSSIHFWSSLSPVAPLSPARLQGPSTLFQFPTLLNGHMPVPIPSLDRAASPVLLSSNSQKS
Summary of the method: as §1

[10] = biological target: T7, FEV (Homo sapiens, UniProt Q99581 1-238); settings: protein: recombinant; tags: N-terminal GST; dsDNA, one strand shown
T7 sequence: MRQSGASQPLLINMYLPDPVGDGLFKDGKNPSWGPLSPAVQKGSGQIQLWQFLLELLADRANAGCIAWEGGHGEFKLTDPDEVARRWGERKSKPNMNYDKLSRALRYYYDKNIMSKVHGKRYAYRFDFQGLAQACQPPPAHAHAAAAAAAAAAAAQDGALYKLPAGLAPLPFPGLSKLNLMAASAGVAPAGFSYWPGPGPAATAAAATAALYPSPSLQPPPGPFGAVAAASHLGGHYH
Summary of the method: as §1

[11] = biological target: ETV5 (Homo sapiens, UniProt P41161 1-510); settings: protein: recombinant; tags: N-terminal GST; dsDNA, one strand shown
ETV5, sequence (P41161 whole entry): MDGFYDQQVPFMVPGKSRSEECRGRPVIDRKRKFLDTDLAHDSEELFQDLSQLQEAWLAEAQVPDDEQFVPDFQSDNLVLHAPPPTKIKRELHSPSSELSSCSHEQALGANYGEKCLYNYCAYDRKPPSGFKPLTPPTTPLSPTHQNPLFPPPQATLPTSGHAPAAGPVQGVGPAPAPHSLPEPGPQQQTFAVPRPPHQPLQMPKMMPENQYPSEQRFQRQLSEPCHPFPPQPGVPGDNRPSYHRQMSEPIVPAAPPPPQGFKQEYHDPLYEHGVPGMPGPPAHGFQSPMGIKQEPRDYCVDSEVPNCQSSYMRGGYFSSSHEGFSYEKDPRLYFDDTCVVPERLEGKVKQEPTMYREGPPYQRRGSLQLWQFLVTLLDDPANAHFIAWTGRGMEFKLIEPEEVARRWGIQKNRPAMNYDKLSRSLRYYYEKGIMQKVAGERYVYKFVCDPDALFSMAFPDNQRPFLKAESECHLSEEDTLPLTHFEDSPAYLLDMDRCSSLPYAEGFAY
Summary of the method: as §1

[12] = biological target: HSF1 (Homo sapiens, UniProt Q00613 1-529); settings: protein: recombinant; tags: N-terminal GST; chain copies: 3; dsDNA, one strand shown
HSF1, sequence (Q00613 whole entry): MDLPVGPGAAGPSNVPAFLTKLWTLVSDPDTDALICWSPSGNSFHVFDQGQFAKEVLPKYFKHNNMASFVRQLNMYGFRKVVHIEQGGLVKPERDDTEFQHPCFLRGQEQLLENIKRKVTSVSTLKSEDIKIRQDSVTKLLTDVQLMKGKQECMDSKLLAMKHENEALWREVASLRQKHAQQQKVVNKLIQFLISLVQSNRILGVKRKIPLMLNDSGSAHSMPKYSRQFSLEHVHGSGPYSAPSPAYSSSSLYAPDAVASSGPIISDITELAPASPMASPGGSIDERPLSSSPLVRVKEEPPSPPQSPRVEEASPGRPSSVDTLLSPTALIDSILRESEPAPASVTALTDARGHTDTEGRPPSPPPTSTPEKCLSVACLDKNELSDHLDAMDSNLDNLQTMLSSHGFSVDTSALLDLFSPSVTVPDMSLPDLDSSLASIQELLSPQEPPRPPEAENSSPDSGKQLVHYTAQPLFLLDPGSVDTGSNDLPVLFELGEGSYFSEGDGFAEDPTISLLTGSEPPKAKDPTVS
Summary of the method: as §1

[13] = biological target: T8, SPIC (Homo sapiens, UniProt Q8N5J4 1-248); settings: protein: recombinant; tags: N-terminal GST; dsDNA, one strand shown
T8 sequence: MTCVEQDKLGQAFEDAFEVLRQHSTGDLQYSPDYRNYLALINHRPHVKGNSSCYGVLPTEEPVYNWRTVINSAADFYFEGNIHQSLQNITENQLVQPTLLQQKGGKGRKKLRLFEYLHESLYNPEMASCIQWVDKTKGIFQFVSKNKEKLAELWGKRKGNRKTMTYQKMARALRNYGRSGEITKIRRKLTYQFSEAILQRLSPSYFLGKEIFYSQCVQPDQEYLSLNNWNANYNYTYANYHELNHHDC
Summary of the method: as §1

[14] = biological target: ELF4 (Homo sapiens, UniProt Q99607 1-663); settings: protein: recombinant; tags: N-terminal GST; dsDNA, one strand shown
ELF4, sequence (Q99607 whole entry): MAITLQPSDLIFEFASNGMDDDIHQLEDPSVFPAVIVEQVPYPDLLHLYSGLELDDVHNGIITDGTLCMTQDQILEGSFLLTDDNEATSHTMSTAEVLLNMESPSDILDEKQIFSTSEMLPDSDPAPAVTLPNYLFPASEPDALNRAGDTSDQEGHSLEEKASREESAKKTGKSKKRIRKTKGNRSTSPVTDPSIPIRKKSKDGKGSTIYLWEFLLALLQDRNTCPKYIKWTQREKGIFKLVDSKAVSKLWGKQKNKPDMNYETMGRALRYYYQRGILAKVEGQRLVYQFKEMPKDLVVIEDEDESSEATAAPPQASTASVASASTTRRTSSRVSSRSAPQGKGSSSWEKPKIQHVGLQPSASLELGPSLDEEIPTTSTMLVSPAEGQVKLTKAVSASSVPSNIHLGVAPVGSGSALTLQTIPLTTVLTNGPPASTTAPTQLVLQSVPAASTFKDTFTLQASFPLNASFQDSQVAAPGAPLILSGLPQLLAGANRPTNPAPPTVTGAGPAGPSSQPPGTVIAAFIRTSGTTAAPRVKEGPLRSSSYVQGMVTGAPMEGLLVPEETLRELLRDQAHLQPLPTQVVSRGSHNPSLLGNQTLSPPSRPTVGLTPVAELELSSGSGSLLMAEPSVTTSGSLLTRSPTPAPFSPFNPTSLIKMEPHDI
Summary of the method: as §1

[15] = biological target: T9, ELK4 (Homo sapiens, UniProt P28324-2 1-405); settings: protein: recombinant; tags: N-terminal GST; dsDNA, one strand shown
T9 sequence: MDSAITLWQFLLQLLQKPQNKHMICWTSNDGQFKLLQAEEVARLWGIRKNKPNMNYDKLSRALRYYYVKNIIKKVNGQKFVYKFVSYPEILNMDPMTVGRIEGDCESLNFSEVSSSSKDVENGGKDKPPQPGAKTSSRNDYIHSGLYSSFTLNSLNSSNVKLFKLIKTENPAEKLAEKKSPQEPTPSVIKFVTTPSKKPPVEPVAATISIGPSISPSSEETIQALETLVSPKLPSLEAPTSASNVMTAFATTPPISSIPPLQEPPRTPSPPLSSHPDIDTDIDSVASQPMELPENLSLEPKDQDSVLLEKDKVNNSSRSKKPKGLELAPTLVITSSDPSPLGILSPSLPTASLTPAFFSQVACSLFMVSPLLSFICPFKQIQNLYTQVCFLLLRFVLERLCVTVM
Summary of the method: as §1

[16] = biological target: T10, ETV2 (Homo sapiens, UniProt O00321 1-342); settings: protein: recombinant; tags: N-terminal GST; dsDNA, one strand shown
T10 sequence: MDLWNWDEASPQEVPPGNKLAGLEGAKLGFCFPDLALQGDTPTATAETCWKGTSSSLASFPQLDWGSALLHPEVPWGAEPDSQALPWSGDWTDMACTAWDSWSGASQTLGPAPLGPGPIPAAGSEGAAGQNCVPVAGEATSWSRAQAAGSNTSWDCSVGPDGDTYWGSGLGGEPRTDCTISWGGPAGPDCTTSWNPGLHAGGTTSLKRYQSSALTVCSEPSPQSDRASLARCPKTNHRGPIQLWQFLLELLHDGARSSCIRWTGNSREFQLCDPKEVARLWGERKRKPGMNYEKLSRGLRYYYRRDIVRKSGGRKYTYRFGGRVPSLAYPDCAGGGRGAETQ
Summary of the method: as §1

[17] = biological target: T11, ELF3 (Homo sapiens, UniProt P78545 1-371); settings: protein: recombinant; tags: N-terminal GST; dsDNA, one strand shown
T11 sequence: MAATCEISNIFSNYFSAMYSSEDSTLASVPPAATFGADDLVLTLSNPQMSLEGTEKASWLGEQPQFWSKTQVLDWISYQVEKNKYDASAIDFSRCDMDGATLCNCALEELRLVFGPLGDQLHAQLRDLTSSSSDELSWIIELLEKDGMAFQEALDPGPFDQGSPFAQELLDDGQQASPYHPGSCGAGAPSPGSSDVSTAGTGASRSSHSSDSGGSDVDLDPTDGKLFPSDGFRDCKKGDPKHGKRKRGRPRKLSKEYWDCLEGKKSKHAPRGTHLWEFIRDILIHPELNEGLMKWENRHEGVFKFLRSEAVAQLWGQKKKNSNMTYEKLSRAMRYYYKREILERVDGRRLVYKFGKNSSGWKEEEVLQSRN
Summary of the method: as §1

[18] = biological target: ETV1 (Homo sapiens, UniProt P50549 1-477); settings: protein: recombinant; tags: N-terminal GST; dsDNA, one strand shown
ETV1, sequence (P50549 whole entry): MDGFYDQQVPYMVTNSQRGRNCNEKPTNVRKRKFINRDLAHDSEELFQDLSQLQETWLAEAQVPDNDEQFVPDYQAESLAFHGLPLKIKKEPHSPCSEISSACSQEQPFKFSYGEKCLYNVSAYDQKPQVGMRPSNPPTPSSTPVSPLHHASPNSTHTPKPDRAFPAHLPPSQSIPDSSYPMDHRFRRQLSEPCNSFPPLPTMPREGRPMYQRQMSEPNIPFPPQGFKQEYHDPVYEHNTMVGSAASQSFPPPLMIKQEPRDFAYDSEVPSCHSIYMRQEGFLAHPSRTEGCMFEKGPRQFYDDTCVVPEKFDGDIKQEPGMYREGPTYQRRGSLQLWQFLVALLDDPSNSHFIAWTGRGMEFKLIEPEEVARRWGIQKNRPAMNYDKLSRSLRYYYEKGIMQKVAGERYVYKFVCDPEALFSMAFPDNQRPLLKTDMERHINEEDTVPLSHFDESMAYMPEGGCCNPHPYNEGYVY
Summary of the method: as §1

With ACGAAC the binding signal [1] was 1.11 fold enrichment (6-mer frequency, TF over GST control), the binding signal [2] was 1.15 fold enrichment (6-mer frequency, TF over GST control) and the binding signal [3] was 1.19 fold enrichment (6-mer frequency, TF over GST control). The binding signal [4] was 1.15 fold enrichment (6-mer frequency, TF over GST control), the binding signal [5] was 1.24 fold enrichment (6-mer frequency, TF over GST control) and the binding signal [6] was 1.12 fold enrichment (6-mer frequency, TF over GST control). For the same sequence, the binding signal [7] was 1.1 fold enrichment (6-mer frequency, TF over GST control), the binding signal [8] was 1.22 fold enrichment (6-mer frequency, TF over GST control) and the binding signal [9] was 1.13 fold enrichment (6-mer frequency, TF over GST control). The binding signal [10] was 1.15 fold enrichment (6-mer frequency, TF over GST control), the binding signal [11] was 1.22 fold enrichment (6-mer frequency, TF over GST control) and the binding signal [12] was 1.19 fold enrichment (6-mer frequency, TF over GST control). The binding signal [13] was 1.07 fold enrichment (6-mer frequency, TF over GST control), the binding signal [14] was 1.22 fold enrichment (6-mer frequency, TF over GST control) and the binding signal [15] was 1.18 fold enrichment (6-mer frequency, TF over GST control). For the same sequence, the binding signal [16] was 1.18 fold enrichment (6-mer frequency, TF over GST control), the binding signal [17] was 1.22 fold enrichment (6-mer frequency, TF over GST control) and the binding signal [18] was 1.09 fold enrichment (6-mer frequency, TF over GST control).
